For ten molecules, outcome and Potency results are on record in PubChem BioAssay (Tox21).

Inconclusive results are not listed. Active and inactive are the calls of the source. Unless noted, calls follow the shape of the dose curve; as a rule, active = well fitted curve in the direction sought with a large enough effect in the repeat runs; inconclusive = weak or mixed curves; inactive = no such curve, though single readings can be large; an effect the other way counts as inactive or inconclusive.

Assay [1] can be described thus: qHTS assay to identify small molecule agonists of the peroxisome proliferator-activated receptor delta (PPARd) signaling pathway - cell viability counter screen (AID 743211). Also: nearly all actives have a fitted effect of over 55% in size. In outline:
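In the same wells used for beta-lactamase reporter measurement, cytotoxicity is scored by CellTiter-Glo. HEK293H PPARd-bla cells receive compound for 17 h at 37C following a 5 h settling period.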

In assay [2] the target is Peroxisome proliferator-activated receptor delta (Homo sapiens) (UniProt Q03181). Put plainly: qHTS assay to identify small molecule agonists of the peroxisome proliferator-activated receptor delta (PPARd) signaling pathway (AID 743212; calls by dose curve). In outline: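 Read-out: beta-lactamase FRET fluorescence after 2 h room-temperature incubation with LiveBLAzer B/G substrate. Cells were HEK293H carrying a UAS-bla reporter for PPARd, treated at 37 C with DMSO-dissolved compounds.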
Sequence of Peroxisome proliferator-activated receptor delta (Homo sapiens) (Q03181 whole entry, looked up): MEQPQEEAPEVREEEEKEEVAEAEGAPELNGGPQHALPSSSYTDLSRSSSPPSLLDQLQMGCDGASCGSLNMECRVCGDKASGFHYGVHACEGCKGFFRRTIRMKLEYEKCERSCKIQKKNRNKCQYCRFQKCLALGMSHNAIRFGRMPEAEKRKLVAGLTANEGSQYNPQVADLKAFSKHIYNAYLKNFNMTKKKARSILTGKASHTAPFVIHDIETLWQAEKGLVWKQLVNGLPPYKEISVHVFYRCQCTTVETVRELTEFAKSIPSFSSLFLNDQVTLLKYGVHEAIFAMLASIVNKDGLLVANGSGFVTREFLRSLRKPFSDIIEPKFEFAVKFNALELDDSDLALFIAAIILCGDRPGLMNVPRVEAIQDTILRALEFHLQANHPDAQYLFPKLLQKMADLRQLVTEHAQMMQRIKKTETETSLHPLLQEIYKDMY

Assay [3] can be described thus: qHTS assay to identify small molecule antagonists of the peroxisome proliferator-activated receptor delta (PPARd) signaling pathway - cell viability counter screen (AID 743213). Also: nearly all actives have a fitted effect of over 50% in size. In a few lines: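 Viability counter-screen, qHTS format: PPARd-bla HEK293H, L165041 300 nM final, 17 h compound exposure at 37 C, CellTiter-Glo luminescence after 30 min RT.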
The target of assay [4] is Peroxisome proliferator-activated receptor delta (Homo sapiens) (UniProt Q03181). Put plainly: qHTS assay to identify small molecule antagonists of the peroxisome proliferator-activated receptor delta (PPARd) signaling pathway (AID 743215; active = well fitted inhibition curve with a large enough effect in the signal ratio in the repeat runs, not every such curve was filed as active; the % refers to the signal ratio;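 also: cells stimulated with agonist L165041 at 300 nM final during compound exposure; series mostly up to about 62 µM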). In outline:
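Screen format: qHTS, antagonist mode. HEK293H PPARd-bla cells received compound and 300 nM L165041 (final), 17 h, 37 C. Beta-lactamase detected via FRET substrate fluorescence, 2 h, room temperature.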

Assay [5] concerns the target Bile acid receptor (Homo sapiens) (UniProt Q96RI1). As to the kind of experiment: qHTS assay to identify small molecule antagonists of the farnesoid-X-receptor (FXR) signaling pathway (AID 743217; active = well fitted inhibition curve with a large enough effect in the signal ratio in the repeat runs, not every such curve was filed as active; the % refers to the signal ratio). In a few lines:
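Quantitative HTS, beta-lactamase reporter format: FXR-UAS-bla HEK 293T cells co-treated 16 h at 37 °C with compounds and 50 uM final chenodeoxycholic acid, then read by B/G FRET fluorescence.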

Assay [6] can be described thus: qHTS assay to identify small molecule agonists of the farnesoid-X-receptor (FXR) signaling pathway - cell viability counter screen (AID 743218). Also: nearly all actives have a fitted effect of over 45% in size. In a few lines: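 Same-well cytotoxicity check on FXR-UAS-bla HEK 293T cells: 5 h attachment, 16 h compound at 37 C, CellTiter-Glo luminescence read at room temperature after 30 min.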
Assay [7] has as its target Bile acid receptor (Homo sapiens) (UniProt Q96RI1). As to the kind of experiment: qHTS assay to identify small molecule agonists of the farnesoid-X-receptor (FXR) signaling pathway (AID 743220; active = well fitted activation curve with a large enough effect in the signal ratio in the repeat runs, not every such curve was filed as active; the % refers to the signal ratio). In outline: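 FXR-UAS-bla HEK 293T cells carrying a UAS-driven beta-lactamase reporter were plated for 5 h at 37C/5% CO2, then exposed to DMSO-dissolved Tox21 10K compounds for 16 h at 37C. A LiveBLAzer B/G FRET substrate was loaded for 2 h at room temperature before fluorescence reading.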

The nature of assay [8]: qHTS assay to identify small molecule antagonists of the farnesoid-X-receptor (FXR) signaling pathway - cell viability counter screen (AID 743221; active = well fitted cell-killing curve with a large enough effect in the repeat runs, not every such curve was filed as active; also: nearly all actives have a fitted effect of over 50% in size). In a few lines: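 Here viability was scored by luminescence after CellTiter-Glo addition to wells already read for beta-lactamase. Prior treatment: compound plus CDCA (50 uM final), 16 h, 37 C, HEK 293T FXR-bla cells.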
In assay [9] the target is Vitamin D3 receptor (Homo sapiens) (UniProt P11473). Put plainly: qHTS assay to identify small molecule agonists of the vitamin D receptor (VDR) signaling pathway (AID 743222; calls by dose curve). In a few lines:
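Using LiveBLAzer B/G FRET detection, agonism was scored in VDR-bla cells exposed overnight (16 h, 37C) to DMSO-dissolved compounds; substrate incubation was 2 h at room temperature.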

Assay [10] shares this target. Put plainly: qHTS assay to identify small molecule antagonists of the vitamin D receptor (VDR) signaling pathway (AID 743223; active = well fitted inhibition curve with a large enough effect in the signal ratio in the repeat runs, not every such curve was filed as active; the % refers to the signal ratio). In a few lines:
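Inhibition of agonist-driven VDR signalling is scored in VDR-bla cells: 3 nM final 1alpha,25-dihydroxyvitamin D3 plus compound, 16 h at 37C, then beta-lactamase detection by FRET substrate fluorescence after 2 h.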

A short description of assay [11]: qHTS assay to identify small molecule agonists of the vitamin D receptor (VDR) signaling pathway - cell viability counter screen (AID 743224). Also: series mostly up to about 63 µM; nearly all actives have a fitted effect of over 50% in size. In outline: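 Counter screen for cytotoxicity: VDR-bla cells at 2,000 cells/well, 16 h compound exposure, then CellTiter-Glo luminescence after the beta-lactamase measurement.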
Assay [12] in a line: qHTS assay to identify small molecule antagonists of the vitamin D receptor (VDR) signaling pathway - cell viability counter screen (AID 743225). Also: nearly all actives have a fitted effect of over 50% in size. In outline: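 Compounds were pinned onto VDR-bla HEK 293T cells together with 1-alpha,25-dihydroxyvitamin D3 at 3 nM final. After 16 h at 37C and 5% CO2 plus the reporter readout, cell viability was measured by CellTiter-Glo luminescence (30 min, room temperature).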

Assay [13] is described as follows: qHTS assay to identify small molecule agonists of the NFkB signaling pathway (AID 1159509; active = well fitted curve in the direction sought with a large enough effect in the signal ratio in the repeat runs, not every such curve was filed as active; the % refers to the signal ratio; also: series mostly up to about 61 µM). In outline:
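Readout: FRET fluorescence, 405 nm excitation, 460/530 nm emission; beta-lactamase expression disrupts FRET. Cells: ME-180 stably carrying NF-kB-driven bla reporter. Compound exposure 5 hr, 37 C, 5% CO2.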

The nature of assay [14]: qHTS assay to identify small molecule agonists of the NFkB signaling pathway - cell viability counter screen (AID 1159515; calls by dose curve; also: series mostly up to about 61 µM; nearly all actives have a fitted effect of over 55% in size). In a few lines: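 Counter screen run alongside the NFkB-bla agonist assay: ME-180 reporter cells exposed to compounds for 5 hr, then lysed with CellTiter-Glo in the same wells. Luminescence, read after 30 min, reflects viable cells.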
Assay [15] in a line: qHTS assay to identify small molecule agonists of the endoplasmic reticulum stress response signaling pathway - cell viability counter screen (AID 1159517; calls by dose curve). In a few lines:
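Steps: seed 1,500 ESRE-bla HeLa cells per well; incubate overnight at 37 C, 5% CO2; add compounds in DMSO for 5 hr; run FRET substrate 2 hr RT; add CellTiter-Glo, wait 30 min, read luminescence.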

Assay [16] in a line: qHTS assay to identify small molecule antagonists of the retinoid-related orphan receptor gamma (ROR-gamma) signaling pathway - cell viability counter screen (AID 1159520). Also: nearly all actives have a fitted effect of over 50% in size. In a few lines:
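Tet-on ROR gamma CHO cells were given compounds for 2 hr, then doxycycline hyclate at 1 uM final, and incubated 16 hr at 37 C. Viability was measured as ATP content by CellTiter-Glo luminescence.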

The nature of assay [17]: qHTS assay to identify small molecule agonists of the AP-1 signaling pathway - cell viability counter screen (AID 1159525; calls by dose curve; also: nearly all actives have a fitted effect of over 55% in size). In outline:
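Same-well cytotoxicity counter screen of the Tox21 10K library in ME-180 cells. The readout is ATP-dependent luminescence after 5 h compound treatment. Data are normalised to DMSO and tetra n-octyl ammonium bromide controls.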

The nature of assay [18]: qHTS assay to identify small molecule agonists of the AP-1 signaling pathway (AID 1159526; calls by dose curve).
In assay [19] the target is Nuclear receptor ROR-gamma (Homo sapiens) (UniProt P51449). As to the kind of experiment: qHTS assay to identify small molecule antagonists of the retinoid-related orphan receptor gamma (ROR-gamma) signaling pathway (AID 1159521; also: nearly all actives have a fitted effect of over 50% in size; also: potency is read from the fitted curve at half-maximal effect). In a few lines:
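Test compounds were applied to Tet-on RORγ CHO cells 2 h ahead of doxycycline hyclate (1 uM final). Luciferase reporter activity was quantified by luminescence after 16 h at 37 C and 5% CO2.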

Assay [20] is described as follows: qHTS assay to identify small molecule agonists of the endoplasmic reticulum stress response signaling pathway (AID 1159516; active = well fitted activation curve with a large enough effect in the signal ratio in the repeat runs, not every such curve was filed as active; the % refers to the signal ratio). In outline:
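For this screen, HeLa cells stably carrying beta-lactamase under the ER stress response element received test compounds, positive controls or DMSO for 5 hr at 37 C; B/G FRET substrate was then added and dual-wavelength emission recorded.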

Sequence of Vitamin D3 receptor (Homo sapiens) (P11473 whole entry, looked up): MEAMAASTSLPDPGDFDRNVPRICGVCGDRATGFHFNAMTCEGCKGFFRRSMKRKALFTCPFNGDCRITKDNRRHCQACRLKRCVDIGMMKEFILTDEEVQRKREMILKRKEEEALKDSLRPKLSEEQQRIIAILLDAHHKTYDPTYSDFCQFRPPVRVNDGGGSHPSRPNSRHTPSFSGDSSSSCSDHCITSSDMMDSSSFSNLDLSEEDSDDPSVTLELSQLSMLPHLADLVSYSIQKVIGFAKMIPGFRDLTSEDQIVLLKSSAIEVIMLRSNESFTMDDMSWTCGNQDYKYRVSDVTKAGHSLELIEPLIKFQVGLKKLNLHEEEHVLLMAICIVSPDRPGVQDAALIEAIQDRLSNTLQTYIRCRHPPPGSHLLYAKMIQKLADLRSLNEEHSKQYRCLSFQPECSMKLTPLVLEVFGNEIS
Sequence of Bile acid receptor (Homo sapiens) (Q96RI1 whole entry, looked up): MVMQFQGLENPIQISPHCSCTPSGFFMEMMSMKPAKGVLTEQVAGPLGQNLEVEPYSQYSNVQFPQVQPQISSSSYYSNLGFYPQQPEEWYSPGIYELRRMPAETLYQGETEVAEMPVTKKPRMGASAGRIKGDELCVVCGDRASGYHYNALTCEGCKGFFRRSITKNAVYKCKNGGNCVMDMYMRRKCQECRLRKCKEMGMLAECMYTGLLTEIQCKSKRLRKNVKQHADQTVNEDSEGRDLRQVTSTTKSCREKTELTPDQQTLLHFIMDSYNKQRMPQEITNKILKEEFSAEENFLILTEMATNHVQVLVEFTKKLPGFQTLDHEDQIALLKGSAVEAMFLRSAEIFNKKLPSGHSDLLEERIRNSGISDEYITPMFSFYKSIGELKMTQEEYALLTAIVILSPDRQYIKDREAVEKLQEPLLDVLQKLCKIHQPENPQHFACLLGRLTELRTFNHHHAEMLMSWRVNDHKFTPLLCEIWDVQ

As for `CN=C=S`, the molecule was classed as inactive in assay [1], in [2], in [3], in assay [5], in [6] and in assay [7]. Moreover, the molecule was classed as inactive in [8], in assay [9], in [10], in assay [11], in assay [12] and in assay [13]. Further, the outcome in assay [14] and in assay [15] was inactive. The Potency entry in assay [4], in assay [16], in assay [17] and in assay [18] was “inactive” in each case.
For the molecule `C1CN2CCN1CC2`, the result in assay [1], in assay [3], in assay [6], in assay [8], in assay [9] and in assay [10] was inactive. Besides, the outcome in assay [11], in assay [12], in [13], in [14] and in assay [15] was inactive. Further, the Potency result in assay [16], in assay [19], in assay [17] and in assay [18] was “inactive” each time.
`Clc1cccc(Cl)c1Cl`: the molecule was called inactive in assay [1], in [2], in assay [3], in [6], in [8] and in [9]. In addition, the molecule was called inactive in assay [10], in assay [11], in assay [12], in assay [13], in assay [14] and in assay [15]. The Potency result in assay [4], in assay [19] and in assay [18] was “inactive” each time.
Turning to `O=[N+]([O-])c1ccc(Oc2ccc(Cl)cc2Cl)cc1`, the molecule was classed as inactive in assay [1], in assay [2], in [3], in assay [8], in [9] and in [10]. In addition, the molecule was classed as inactive in [11], in assay [12], in [13], in [14] and in assay [15]. For the same molecule, the Potency result in [4], in [19], in assay [17] and in assay [18] was “inactive” each time.
On to `C[C@]12CC[C@H]3[C@@H](CC[C@@]45O[C@@H]4C(O)=C(C#N)C[C@]35C)[C@@H]1CC[C@@H]2O`, for which the call in assay [1], in [2], in assay [3], in assay [6], in assay [8] and in assay [9] was inactive. The molecule was classed as inactive in [11], in assay [12], in [13], in assay [14] and in assay [15]. For the same molecule, the Potency entry in assay [4], in [16] and in assay [18] was “inactive” throughout. Further, the Potency in assay [19] was 48.6 µM (active).
For the molecule `c1ccc(OP(Oc2ccccc2)Oc2ccccc2)cc1`, the molecule was called inactive in [1], in assay [3], in assay [6], in assay [8], in assay [9] and in assay [10]. In addition, the call in [11], in [12], in assay [13], in assay [14] and in [15] was inactive. The Potency result in assay [16], in assay [19] and in assay [18] was “inactive” each time.
On to `CN(C)CCO`, for which the call in [1], in assay [2], in assay [3], in assay [6], in assay [8] and in [9] was inactive. Further, the molecule was called inactive in [10], in assay [11], in assay [12], in assay [13], in assay [14] and in assay [15]. Moreover, the Potency result in [4], in assay [16], in assay [19], in assay [17] and in [18] was “inactive” throughout.
Turning to `Nc1ccc(Br)cc1`, the molecule was classed as inactive in [1], in assay [2], in assay [3], in [5], in assay [6] and in [7]. Besides, the call in assay [8], in [12], in [13], in assay [14] and in [15] was inactive. For the same molecule, the Potency result in assay [4], in assay [16], in assay [19] and in assay [18] was “inactive” in each case.
For the molecule `O=C1CCCN1`, the result in assay [1], in assay [2], in [3], in assay [5], in assay [6] and in assay [7] was inactive. Besides, the call in assay [8], in assay [11], in assay [12], in assay [13], in assay [14] and in [15] was inactive. For the same molecule, the Potency result in assay [4], in [16], in assay [19], in assay [17] and in [18] was “inactive” throughout.
As to `CC(C)OC(=O)Nc1ccccc1`, the molecule was classed as inactive in assay [1], in assay [3], in assay [6], in assay [8], in [9] and in [10]. Further, the result in [11], in assay [12], in [13], in assay [14], in assay [20] and in [15] was inactive. In addition, the Potency result in [19] and in assay [18] was “inactive” in each case.
